Assay results published in PubChem BioAssay AID1159580 (chemical genetic matrix, 2015).
Screen size: about 5,500 compounds; about 2,000 (36%) were called active. About 18% were inconclusive and are not listed. Rule as the data show it: active = normalized growth mostly below about 0.91 (no sharp cut-off); inconclusive = no clear call, values can overlap the other calls; inactive = mostly above about 0.92. Some of the results follow.

Experiment: chemical genetic growth profiling, strain panel (AID 1159580);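 also: tested at 20 µM; growth read once vehicle control cultures reached saturation at 30 °C; 1 = growth at the plate median or of vehicle wells; lower values mean less growth of the strain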
Settings: S. cerevisiae deletion strains, growth OD

Measured: normalized growth

O=C(c1ccc(OCCN2CCCCC2)cc1)c1c(-c2ccc(O)cc2)sc2cc(O)ccc12
active: locus YDR392W, strain spt3, active compounds read low 0.41 | locus YER155C, strain BEM2 (second series), active compounds read low 0.608 | locus YNL071W, strain lat1, active compounds read low 0.854 | locus YPL055C, strain LGE1, active compounds read low 0.826
inactive: locus YAL021C, strain ccr4, active compounds read low 0.971 | locus YAL026C, strain drs2, active compounds read low 0.987 | locus YAL030W, strain snc1, active compounds read low 1.01 | locus YAL040C, strain CLN3, active compounds read low 1.02 | locus YBL061C, strain skt5, active compounds read low 1.01 | locus YBR009C, strain hhf1, active compounds read low 1 | locus YBR023C, strain chs3, active compounds read low 1.01 | locus YBR171W, strain sec66, active compounds read low 1.04 | locus YBR231C, strain swc5, active compounds read low 0.989 | locus YBR279W, strain paf1, active compounds read low 1.02 | locus YCL011C, strain gbp2, active compounds read low 1.02 | locus YCL016C, strain dcc1, active compounds read low 1 | locus YCL061C, strain MRC1 (second series), active compounds read low 0.998 | locus YCL061C, strain MRC1, active compounds read low 1.01 | locus YCL069W, strain vba3, active compounds read low 1.03 | locus YCR088W, strain abp1, active compounds read low 1.02 | locus YDL005C, strain med2, active compounds read low 1.04 | locus YDL040C, strain nat1, active compounds read low 1.02 | locus YDR001C, strain nth1, active compounds read low 1.02 | locus YDR069C, strain doa4, active compounds read low 1.01 | locus YDR137W, strain rgp1, active compounds read low 1.09 | locus YDR150W, strain NUM1, active compounds read low 0.977 | locus YDR159W, strain sac3, active compounds read low 0.984 | locus YDR195W, strain ref2 1.01 | locus YDR297W, strain sur2, active compounds read low 1.01 | locus YDR334W, strain swr1, active compounds read low 1.02 | locus YDR335W, strain msn5, active compounds read low 1.03 | locus YDR363W, strain ESC2, active compounds read low 0.983 | locus YEL003W, strain gim4, active compounds read low 1.02 | locus YEL037C, strain rad23, active compounds read low 1.04 | locus YEL061C, strain CIN8 (second series), active compounds read low 1.03 | locus YER002W, strain NOP16, active compounds read low 1 | locus YER015W, strain faa2, active compounds read low 1.01 | locus YER016W, strain bim1, active compounds read low 1.01 | locus YER111C, strain swi4, active compounds read low 1.03 | locus YFR010W, strain ubp6, active compounds read low 1.04 | locus YGL167C, strain pmr1, active compounds read low 1.03 | locus YGL173C, strain kem1, active compounds read low 1.01 | locus YGL227W, strain vid30, active compounds read low 1.01 | locus YGL240W, strain doc1, active compounds read low 0.967 | locus YGL253W, strain hxk2, active compounds read low 1.02 | locus YHR013C, strain ard1, active compounds read low 0.958 | locus YHR027C, strain rpn1, active compounds read low 1.01 | locus YHR030C, strain SLT2, active compounds read low 0.968 | locus YHR079C, strain IRE1, active compounds read low 0.968 | locus YHR142W, strain chs7, active compounds read low 0.983 | locus YJL092W, strain hpr5, active compounds read low 1.01 | locus YJL095W, strain BCK1 (second series), active compounds read low 1.02 | locus YJL095W, strain BCK1, active compounds read low 1 | locus YJL115W, strain asf1, active compounds read low 1.03 | locus YJL129C, strain trk1, active compounds read low 1.01 | locus YJL154C, strain vps35, active compounds read low 1.03 | locus YJL164C, strain tpk1, active compounds read low 0.982 | locus YJL166W, strain qcr8, active compounds read low 0.968 | locus YJL187C, strain SWE1, active compounds read low 1.02 | locus YJR066W, strain TOR1, active compounds read low 0.924 | locus YKL160W, strain elf1, active compounds read low 0.982 | locus YKR026C, strain gcn3, active compounds read low 1.01 | locus YKR091W, strain srl3, active compounds read low 1.02 | locus YLL001W, strain dnm1, active compounds read low 1.01 | locus YLL026W, active compounds read low 1.01 | locus YLL041C, strain sdh2, active compounds read low 1.02 | locus YLR027C, strain aat2, active compounds read low 1.01 | locus YLR113W, strain HOG1, active compounds read low 0.986 | locus YLR221C, strain rsa3, active compounds read low 1 | locus YLR258W, strain gsy2, active compounds read low 1.01 | locus YLR262C, strain YPT6 (second series), active compounds read low 1.01 | locus YLR320W, strain mms22, active compounds read low 0.911 | locus YLR342W, strain FKS1, active compounds read low 1 | locus YLR357W, strain rsc2, active compounds read low 0.964 | locus YLR370C, strain arc18, active compounds read low 1.03 | locus YLR384C, strain iki3, active compounds read low 1.04 | locus YML120C, strain ndi1, active compounds read low 1.01 | locus YMR058W, strain fet3, active compounds read low 1.01 | locus YMR125W, strain sto1, active compounds read low 0.989 | locus YMR129W, active compounds read low 1.02 | locus YMR205C, strain PFK2, active compounds read low 0.981 | locus YMR231W, strain pep5, active compounds read low 1.03 | locus YMR307W, strain GAS1, active compounds read low 0.917 | locus YNL128W, strain TEP1, active compounds read low 1.02 | locus YNL175C, strain NOP13, active compounds read low 0.993 | locus YNL183C, strain NPR1, active compounds read low 0.965 | locus YNL197C, strain WHI3, active compounds read low 0.998 | locus YNL209W, strain ssb2, active compounds read low 1.01 | locus YNL224C, strain SQS1, active compounds read low 1.01 | locus YNL248C, strain rpa49, active compounds read low 0.986 | locus YNL322C, strain KRE1 (second series), active compounds read low 1.02 | locus YNR049C, strain mso1, active compounds read low 1.02 | locus YOR001W, strain rrp6, active compounds read low 1 | locus YOR070C, strain gyp1, active compounds read low 1.02 | locus YOR080W, strain dia2, active compounds read low 1.02 | locus YOR083W, strain WHI5 (second series), active compounds read low 0.997 | locus YOR083W, strain WHI5, active compounds read low 0.979 | locus YOR106W, strain vam3, active compounds read low 0.987 | locus YOR231W, strain MKK1, active compounds read low 0.995 | locus YOR265W, strain rbl2, active compounds read low 1.01 | locus YOR270C, strain vph1, active compounds read low 1.01 | locus YOR290C, strain snf2, active compounds read low 0.995 | locus YPL051W, strain arl3, active compounds read low 0.977 | locus YPL078C, strain atp4, active compounds read low 0.985 | locus YPL106C, strain sse1, active compounds read low 1.01 | locus YPL240C, strain hsp82, active compounds read low 1.03 | locus YPL241C, strain CIN2, active compounds read low 1 | locus YPL256C, strain CLN2, active compounds read low 0.97
